In the library only some 32% were active in any assay of this set; here they are far more common.
PostGolgi ctrl: yeast control strain growth, post-Golgi counter-screen; efflux-deficient yeast background strain, growth absorbance A615, 16 h; inhibition, % at 10 µM; 98,000 compounds, 5% hits; AID 738
CYP2C19 inhib: blocks human cytochrome P450 2C19; inhibition, % at 5 µM; P33261; AID 778; 96,000 compounds, 21% hits; CYP2C19 Supersomes, luciferin-H EGE luminescence, 30 min;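 active = CYP2C19 inhibition above a set limit at 5 µM in the primary screen, cut at about 50% in these data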;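 note: plate controls were negative control wells for no effect and 2.5 mM tranylcypromine positive control for full effect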
Target sequence (P33261 whole entry, looked up): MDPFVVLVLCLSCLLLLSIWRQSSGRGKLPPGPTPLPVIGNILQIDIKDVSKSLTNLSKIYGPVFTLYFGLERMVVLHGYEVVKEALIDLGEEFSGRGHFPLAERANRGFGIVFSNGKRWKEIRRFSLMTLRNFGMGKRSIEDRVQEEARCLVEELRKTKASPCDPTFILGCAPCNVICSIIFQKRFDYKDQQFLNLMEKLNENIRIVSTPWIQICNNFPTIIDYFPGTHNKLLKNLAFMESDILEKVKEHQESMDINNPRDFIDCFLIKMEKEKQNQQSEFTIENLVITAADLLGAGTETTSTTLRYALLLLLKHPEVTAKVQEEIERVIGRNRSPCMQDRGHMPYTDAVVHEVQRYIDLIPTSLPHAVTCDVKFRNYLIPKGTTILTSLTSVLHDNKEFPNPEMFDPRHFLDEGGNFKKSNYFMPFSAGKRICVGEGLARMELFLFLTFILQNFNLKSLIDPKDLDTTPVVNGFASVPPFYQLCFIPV
CYP2C9 activ: increases human cytochrome P450 2C9 activity. P11712. recombinant CYP2C9, luciferin-H conversion, luminescence; active compounds read high; factor 1 = untreated enzyme, 0 = blocked. activation factor at 5 µM. 96,000 compounds, 1.4% hits. AID 1024;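 active = activation factor of 2 or more for CYP2C9 at a 5 µM dose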;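 note: 0 = sulfaphenazole-blocked wells and 1 = vehicle-only wells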
CYP2C19 activ: activators of human cytochrome P450 2C19; P33261; recombinant CYP2C19, luciferin-H EGE luminescence; active compounds read high; 0 = fully inhibited enzyme, 1 = untreated enzyme; activation factor at 5 µM; 96,000 tested, under 10 active;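 active = activation factor of at least 2 at 5 µM in the primary screen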;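 note: 0 = wells with 2.5 mM tranylcypromine and 1 = vehicle-only wells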
CYP2C9 inhib: inhibitors of human CYP2C9; CYP2C9 Supersomes, luciferin-H conversion, luminescence; inhibition, % at 5 µM; 96,000 compounds, 20% hits; AID 777;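 active = blocking of liver enzyme CYP2C9 beyond about 50% at 5 µM, limit read from the data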
PostGolgi yeast: growth inhibition of a yeast mutant, post-Golgi transport screen; inhibition, % at 10 µM; 98,000 compounds, 0.9% hits; post-Golgi transport phenotypic cell assay;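 note: yeast cells grown in 1536-well plates; yeast grown about 18 h at 30C before absorbance read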
* hit, by the source's call; . = no result given. Cut-off read from the data, not from the text of the source, unless noted: active = inhibition above about 30%; inactive = the rest.

SMILES	PostGolgi ctrl	CYP2C19 inhib	CYP2C9 activ	CYP2C19 activ	CYP2C9 inhib	PostGolgi yeast
CCOC(=O)C(CC)Sc1nc(N)c(NC(=O)c2ccc(OC)c(OC)c2)c(=O)[nH]1 (configuration not stated)	22	0	1	1	0	-6
O=C(CSc1nc2ccccc2c(=O)n1Cc1ccco1)N1CCN(c2ccccc2)CC1	36*	33	0.6	0.7	40	1
C=CCN1C(=O)CN=C1Nc1ccc(OC)cc1OC	-1	2	1	1	0	1
CCOCc1cc(C2NC(=O)NC(C)=C2C(=O)OCC)ccc1OC (configuration not stated)	7	9	0.9	0.9	10	-6
COc1cc(C(=O)Nc2ccncc2)cc(OC)c1OC	4	98*	0.1	0	86*	18
COc1ccc(OC)c(NC(=O)C2CC(C)=C(C)CC2C(=O)O)c1 (configuration not stated)	-4	15	0.4	0.8	61*	12
O=C(NNC(=S)NC(=O)c1cccnc1)c1ccc(Cl)cc1	-2	2	0.4	1	63*	3
COC(=O)CN(c1ccccc1OC)S(=O)(=O)c1ccccc1	-5	50	0.6	0.5	38	-5
COc1ccc(-c2n[nH]c(=S)n2C2CCCCC2)cc1	28	79*	0.7	0.2	31	11
COc1ccc(N(C(C)=O)S(=O)(=O)c2cc(OC)ccc2OC)cc1	5	28	0.5	0.7	50*	0
COC(=O)c1cc2n(n1)CCN(Cc1ccccc1F)C2=O	-1	17	1	0.8	-1	18
O=C(CCC(=O)N1CCN(S(=O)(=O)c2ccc(Cl)cc2)CC1)NC1CCCc2ccccc21 (configuration not stated)	0	47	0.7	0.5	28	14
Cc1cc(NC(=O)COc2ccc(N(C)S(=O)(=O)c3ccccc3)cc2)no1	-1	22	0.4	0.8	55*	-9
CCN(CC)C(=O)Cn1c(=O)n(-c2ccccc2)c(=O)n1CC(=O)N(CC)CC	14	5	1.1	1	-10	8
CC(Sc1nnc2ccccn12)C(=O)Nc1ccc(Cl)cn1 (configuration not stated)	4	46	0.9	0.5	8	-7
CCOC(=O)Cc1nnc(NC(=O)COc2ccc(C)cc2)s1	3	2	0.5	1	49	-9
Cc1ccc(N2CCN(CC(=O)Nc3c(C(=O)C4CC4)oc4ccccc34)CC2)cc1	-11	-12	1	1.1	0	6
CC(C)C1CC(=O)NC(SCC(=O)Nc2ccc(Br)cc2)=C1C#N (configuration not stated)	-1	27	0.8	0.7	20	-9
O=C1CC(NCc2ccccc2F)C(=O)N1c1ccccc1 (configuration not stated)	21	72*	0.8	0.3	20	3
Cc1ccc2c(c1)CN1CN2Cc2cc(C)ccc21	-2	54*	0.6	0.5	42	-7
N#CC1=C(S)N(c2ccccc2)C(c2cccs2)NC1=O (configuration not stated)	5	3	0.7	1	30	-3
O=C(c1ccc(Cl)cc1Cl)N1CCC(c2nc3c(nnn3Cc3ccco3)c(=O)[nH]2)CC1	-10	4	0.4	1	59*	30*
N#Cc1ccc(Oc2cccnc2)cc1C#N	0	30	1	0.7	2	-5
Cc1ccc(Oc2ccc3c(c2)C(=O)N(c2ccc(S(=O)(=O)Nc4nccs4)cc2)C3=O)cc1	5	22	0.4	0.8	64*	6
Cc1ccc(C)c(-n2nnnc2SCC(=O)c2ccc3c(c2)NC(=O)CO3)c1	-1	56*	2.5*	0.4	-154	-1
SMILES	PostGolgi ctrl	CYP2C19 inhib	CYP2C9 activ	CYP2C19 activ	CYP2C9 inhib	PostGolgi yeast
O=C(COC(=O)CC1CC2CCC1C2)NC(=O)NCc1ccco1 (configuration not stated)	5	63*	0.3	0.4	70*	0
CCN1C(=O)N(c2ccc(Cl)cc2)C(C)=CC1(C)C	10	26	0.9	0.7	11	-4
COc1cc(NC(=O)c2ccco2)c(OC)cc1NC(=O)CCC(=O)Nc1cccc(C)c1C	3	20	0.7	0.8	35	-1
CCn1c(C(=O)N2CCC(C(=O)N3CCN(c4ccccn4)CC3)CC2)cc2sccc21	4	65*	1.6	0.3	-60	0
O=S(=O)(Cc1cnc(Cl)s1)c1ccccc1	1	47	0.9	0.5	7	28
Cc1nc2nc(NCc3cccs3)nn2c(C)c1Cl	11	-3	0.9	1	10	2
Cc1nc(NC2=NCN(Cc3cccnc3)CN2)nc2c(C)cccc12	.	-11	1.2	1.1	-15	.
CC1CCCC(C)N1CC(C)(C)NS(=O)(=O)c1ccc(Cl)cc1 (configuration not stated)	5	84*	0.8	0.2	17	4
COc1ccc(N=C2S/C(=C\c3ccc(C)s3)C(=O)N2CC(C)C)cc1	12	6	0.7	0.9	28	-3
Cc1ccc(-c2ccc(=O)[nH]n2)cc1	5	.	.	.	.	8
CC(=O)N1CCn2c3c(c(=O)c4cc(C)ccc42)CCC31 (configuration not stated)	5	-22	1.2	1.2	-18	-2
CCOC(=O)CCCCC(=O)c1[nH]c(=O)[nH]c1CSc1nc(-c2ccccc2)c(C#N)c(=O)[nH]1	1	46	0.1	0.5	86*	-1
CCOC(=O)Cn1nc(-c2ccc(Cl)cc2)cc1N	25	74*	0.7	0.3	25	-1
CC(c1ccccc1)C1C(C#N)=C(N)OC2=C1C(=O)CC(C)(C)C2 (configuration not stated)	14	90*	0.2	0.1	84*	-1
O=[N+]([O-])CC(=Nc1ccc(Cl)cc1)N/N=C\c1oc(O)c2ccccc12	9	-2	0.7	1	28	4
Cc1cccc(Cn2cc(SCC(=O)Nc3nccs3)c3ccccc32)c1	0	-14	0.4	1.1	60*	-1
COc1ccc(C2CC(=O)C3=C(C2)NC(C)=C(C(=O)Nc2ccccc2C)C3c2coc3ccc(C)cc3c2=O)cc1OC (configuration not stated)	25	17	0.7	0.8	31	98*

Screening results (PubChem)
